Screening data: PubChem BioAssay, National Center for Advancing Translational Sciences (NCATS)
This excerpt belongs to a sample that is enriched for hits.
RE007 growth inh = less growth of the S. pombe RE007 Vpr strain. hit rate 0.21% among 360,000. Potency, µM (series often up to 92.2 µM), for the others: top-dose activity change, negative = less growth, hits mostly inhibitors. S. pombe RE007 Vpr strain, BacTiter-Glo ATP luminescence, 24 h; active = well fitted falling curve with a large enough effect; inconclusive = small, poorly fitted or top-dose-only effect; inactive = no such curve, though single readings can be large or run the other way; note: potency is the fitted concentration of half-maximal effect; % is set by controls: 0 for no effect and ±100 for the full control effect; nearly all actives have a fitted effect of over 50% in size
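Fission yeast strain RE007, carrying one chromosomally integrated HIV-1 vpr copy, was seeded at OD 0.01 in PMG+AL medium with 23 nL pinned compound. After 24 h at 30 °C and 99% humidity, viability was read by BacTiter-Glo luminescence.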
FBPA Giardia inh = Giardia lamblia aldolase inhibition. AID 2451. hit rate 0.71% among 290,000. Potency, µM (titrated, usually from 59.6 µM), without a hit: top-dose activity, negative = inhibition, most hits filed as inhibitors. A8B2U2. purified Giardia FBPA; note: potency is the fitted concentration of half-maximal effect; % is set by controls: 0 for no effect and ±100 for the full control effect; nearly all actives have a fitted effect of over 55% in size
Target sequence (A8B2U2 whole entry, looked up): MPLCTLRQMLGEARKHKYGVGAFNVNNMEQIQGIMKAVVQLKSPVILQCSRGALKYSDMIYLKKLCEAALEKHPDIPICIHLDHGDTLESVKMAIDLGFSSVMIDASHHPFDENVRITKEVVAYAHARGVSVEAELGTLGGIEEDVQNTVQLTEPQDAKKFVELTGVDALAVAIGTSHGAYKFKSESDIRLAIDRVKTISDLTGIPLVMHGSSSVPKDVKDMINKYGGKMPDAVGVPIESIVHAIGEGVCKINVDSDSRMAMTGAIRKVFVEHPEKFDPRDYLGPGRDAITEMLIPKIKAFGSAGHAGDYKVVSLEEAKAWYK
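Giardia FBPA (40 nM reagent) was preincubated 10 min at RT with compound (up to 57.5 uM final), then substrate plus GAPDH/TPI/NAD/arsenate coupling system with diaphorase/resazurin was added; resorufin fluorescence (525/598 nm) was read after 20 min.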
Shiga toxin inh = inhibitors of Shiga toxin in Vero cells; Vero cells, Shiga toxin protein synthesis inhibition reporter; inhibition, % at 38.7 µM; hit rate 9.2% among 290,000; in the data active = inhibition mostly above about 28%, no sharp cut-off; inactive = mostly below about 43%; note: 0% is about no effect
Tb PYK inh = blocks Trypanosoma brucei pyruvate kinase; TbPYK enzyme, Kinase-Glo Plus ATP luminescence, 45 min; hit rate 0.12% among 410,000; AID 624173; Potency, µM (series often up to 76.8 µM), for inactives: at the top dose activity, negative = inhibition, usual class: inhibitors; note: potency is the fitted concentration of half-maximal effect; % is set by controls: 0 for no effect and ±100 for the full control effect; nearly all actives have a fitted effect of over 50% in size
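Quantitative HTS: titrated library compounds versus trypanosomal pyruvate kinase in TEA buffer (pH 7.2) containing KCl, MgCl2, BSA and Tween-20. Reactions were initiated with ADP, 130 uM final. Kinase-Glo Plus luminescence was read after 45 min at RT.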
LmPK inh = inhibitors of Leishmania mexicana pyruvate kinase. Q27686. purified LmPK, Kinase-Glo ATP luminescence, 1 h. Potency, µM (doses to about 57.5 µM), without a hit: at the highest dose activity change, negative = inhibition, actives largely listed as inhibitors. hit rate 0.37% among 290,000. AID 1721; note: potency is the fitted concentration of half-maximal effect; % is set by controls: 0 for no effect and ±100 for the full control effect
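Screened at intermediate enzyme activity to detect both inhibitors and activators: LmPK at 0.1 nM, with a 0.5 nM enzyme column as activation reference. PEP 0.5 mM, ADP 0.1 mM; ATP detected by luminescence after 1 h.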
Cycloheximide cs = affects cycloheximide protein synthesis inhibition readout, counter-screen; cell reporter, cycloheximide protein synthesis inhibition counterscreen; max response, %; hit rate 12% among 300,000; AID 2314; in the data active = max response mostly above about 13%, no sharp cut-off; inactive = mostly below about 14%; note: read at 38.3 µM for the half of the compounds with a filed dose; 0% is about no effect
Numbers without * were called inactive; ? = inconclusive; nt = not tested or not shown; + = active, no number; [ ] = remark or other dose. Unless noted, calls come from the whole dose curve; as a rule, active = well fitted curve in the direction sought with a large enough effect; inconclusive = small, poorly fitted or top-dose-only effect, or another doubt; inactive = no such curve, though single readings can be large; an effect the other way counts as inactive or inconclusive.

SMILES	RE007 growth inh	FBPA Giardia inh	Shiga toxin inh	Tb PYK inh	LmPK inh	Cycloheximide cs
[O-]c1c[n+](-c2ccc(-[n+]3cc([O-])on3)cc2)no1	-7%	?	40	-4%	-3%	21*
O=C1CCCN1CCC1CCN(C2CC(=O)N(c3ccc(Cl)cc3)C2=O)CC1 (stereo unspecified)	5µM*	0%	8	4%	-10%	11
COc1cc(C2Nc3ccc4ncccc4c3C3=C2C(=O)CCC3)ccc1O (stereo unspecified)	?	-16%	20	-6%	-2%	21*
Cc1cc(=O)[nH]c(SCc2csc(-c3ccccc3)n2)n1	1%	3%	24	2%	1%	20*
O=C(NCc1ccccc1)C1c2ccccc2OCC(=O)N1Cc1cccnc1 (stereo unspecified)	10%	nt	nt	6%	nt	nt
CC(CN(C)Cc1ccccc1)OC(=O)c1ccc2c(c1)OCCO2 (stereo unspecified)	8%	-8%	15	-5%	-1%	31*
CC1Cc2nc(SCC(=O)Nc3ccc4c(c3)OCCO4)n(C)c(=O)c2S1 (stereo unspecified)	12%	-6%	18	-11%	-6%	9.0*
CCCSc1oc(-c2cccs2)nc1S(=O)(=O)c1ccc(Cl)cc1	nt	nt	nt	-6%	nt	nt
COc1ccc(NC(=O)Nc2cccc(C)n2)cc1	-8%	-4%	117*	11%	-2%	49*
O=C(COc1ccccc1)N1CCN(S(=O)(=O)c2cccs2)CC1	13%	5%	-2	-6%	-4%	3
CC(C)(C)c1ccc(C(=O)NNC(=S)NCC2CCCO2)cc1 (stereo unspecified)	13%	4%	26	-10%	0%	9
CC#CCCCC(=O)Nc1cccc(C(=O)O)c1	-6%	0%	82*	-2%	2%	25*
Cc1c(C(=O)NCc2ccco2)oc2ccc(Br)cc12	-22%	nt	nt	-4%	nt	nt
C[C@@](N)(C(=O)O)c1ccc(S(=O)(=O)O)cc1	nt	-13%	nt	nt	nt	nt
O=C(c1ccco1)N1CCN(C(=O)c2ccco2)CC1	5%	nt	nt	4%	nt	nt
Cn1c(/C=N/Nc2nc3ccccc3[nH]2)nc2ccccc21	?	-3%	154*	2%	-23%	34*
COC(=O)c1ccc(C(NC(=O)c2cccnc2)NC(=O)c2cccnc2)cc1	14%	-2%	66*	-6%	-4%	30*
CC1=C(C(=O)Nc2cccc(C(=O)NCc3ccc(F)cc3)c2)SCCO1	-13%	nt	-7	2%	-10%	-7
Clc1ccc2nc3ccccc3cc2c1	-16%	nt	nt	1%	nt	nt
COc1ccc(/C=C/C(=O)NC(=S)N2CCN(c3ccccn3)CC2)cc1	-12%	-1%	56*	-12%	0%	19*
Cc1nc2cccnc2n1-c1cccc(C(=O)NCc2ccc(OC(C)C)cc2)c1	nt	nt	nt	-7%[15.4 µM]	nt	nt
CCC(=O)Nc1cccc(-n2nnnc2SCC(=O)N2CCCCC2)c1	-13%	4%	27	0%	1%	18*
Cc1cc(C)cc(-n2c(SCC(N)=O)nc3c(oc4ccccc43)c2=O)c1	nt	nt	nt	0%	nt	nt
O=C(Nc1cccc(NC(=O)c2ccc(F)cc2)c1)c1ccc(F)cc1	-7%	-4%	-4	7%	4%	-3
COc1ccc(Br)cc1CN(C)CC(O)COc1ccc(Br)cc1 (stereo unspecified)	-15%	9%	-10	4%	12%	1
SMILES	RE007 growth inh	FBPA Giardia inh	Shiga toxin inh	Tb PYK inh	LmPK inh	Cycloheximide cs
FC(F)(F)c1cccc(N2CCc3cn[nH]c32)c1	?	-6%	32*	2%	-1%	23*
CCCCCCc1ccc(N2C[C@H](Cc3ccccc3)[C@@H](CC(=O)Nc3ccccc3)C2=O)cc1	9%	-13%	44*	6%	-1%	17*
COc1ccc(OCc2cc(C(=O)O)c(C)o2)cc1	nt	6%	26	nt	1%	33*
Cc1ccc(C(=O)Nc2ccncc2)cc1[N+](=O)[O-]	-1%	14%	-7	0%	0%	-3
CC(=O)Nc1cccc(/C(C)=N/NC(=O)c2ccc(Cl)cc2Cl)c1	-4%	6%	34	-2%	1%	15
O=c1c2c(nc3cc(-c4cccc(F)c4)[nH]n13)CCC2	10%	-9%	95*	-5%	-21%	51*
CN[C@H]1C[C@@H](N)[C@H](O)[C@@H](O[C@@H]2O[C@H](CO)[C@H](O)[C@@H]3O[C@]4(O[C@@H]23)O[C@H]([C@@H](N)CO)[C@H](O)[C@@H](O)[C@H]4O)[C@@H]1O	nt	nt	nt	6%	nt	nt
CCN(CC)S(=O)(=O)c1csc(C(=O)Nc2ccccn2)c1	9%	6%	+	2%	0%	22*
COc1ccc(C)cc1NS(=O)(=O)c1ccc2c3c(cccc13)C(=O)N2	nt	nt	nt	-13%	nt	nt
CCCN(CCC)CCCNC(=O)C1CCC(CNS(=O)(=O)c2ccc(NC(C)=O)cc2)CC1 (stereo unspecified)	nt	nt	nt	2%	nt	nt
NS(=O)(=O)c1ccc(NC(=O)c2ccc3c(c2)OCO3)cc1	5%	-5%	-5	14%	6%	-2
CSc1cccc(NC(=O)CCCOc2cc(=O)n(C)c3ccccc23)c1	14%	nt	nt	-2%	nt	nt
Cc1ccc(C)c(NC(=O)Cn2c(=O)nc(-c3ccccc3)c3ccccc32)c1	nt	nt	nt	-4%	nt	nt
COc1ccc(N2CCN(C(=O)C3Cc4ccccc4N3C(C)=O)CC2)cc1 (stereo unspecified)	nt	nt	nt	-1%	nt	nt
Cc1c(C(=O)Nc2cccc(C(F)(F)F)c2)oc2ccc(S(=O)(=O)N3CCC4(CC3)OCCO4)cc12	nt	nt	nt	-7%	nt	nt
O=C(NCC1(c2ccccc2)CCCC1)C(=O)Nc1cccc(Br)c1	nt	nt	nt	-11%	nt	nt
O=C(O)c1ccc(NC2=Nc3cccc4cccc2c34)cc1	-6%	-27%	69*	-10%	1%	23*
CC(C)(C)OC(=O)C[C@H]1C/C=C\C[C@@H](CC(=O)N(CCO)Cc2ccccc2)C(=O)N[C@H](Cc2c[nH]c3ccccc23)COC1=O	0%	nt	nt	-5%	nt	nt
CC(C)CCN(C(=O)Nc1ccccc1)C(C)c1cccs1 (stereo unspecified)	-6%	-9%	-2	3%[15.4 µM]	5%	20
Cc1cc(=S)n(-c2ccccc2)n1C	-12%	?	39*	-20%	0%	16
Brc1ccc(-c2noc(COc3ccc4ccccc4c3)n2)o1	-7%	-13%	10	3%	15%	9
COc1cccc(C(=O)NCCS(=O)(=O)N2CCC(C)CC2)c1	12%	nt	nt	3%	nt	nt
CCC(=NCc1ccc(Cl)c(Cl)c1)c1nc(-c2ccco2)oc1O	7%	4%	48*	-3%	1%	23
Cc1ccc2nc(-c3ccc4c(c3)NC(=O)CO4)cn2c1	-20%	?	72*	-11%	-5%	42*
C/C(CC(=O)Nc1ccccc1C(F)(F)F)=N\NC(=O)c1cnccn1	-2%	nt	nt	-1%	nt	nt
CC(=O)c1c(C)oc2c1cc(O)c1ccccc12	-2%	-20%	31	5%	0%	20*
